D1 potentiator: potentiators of human D1 dopamine receptor | actives 0.036% (n = 360,000) | AID 504651 | HEK293 TREx D1 cells, calcium flux, dopamine EC20 potentiation | potentiation, % at 10 µM | P21728; in the data active = potentiation above about 30%; also: 0% is about no effect
Target sequence (P21728 whole entry, looked up): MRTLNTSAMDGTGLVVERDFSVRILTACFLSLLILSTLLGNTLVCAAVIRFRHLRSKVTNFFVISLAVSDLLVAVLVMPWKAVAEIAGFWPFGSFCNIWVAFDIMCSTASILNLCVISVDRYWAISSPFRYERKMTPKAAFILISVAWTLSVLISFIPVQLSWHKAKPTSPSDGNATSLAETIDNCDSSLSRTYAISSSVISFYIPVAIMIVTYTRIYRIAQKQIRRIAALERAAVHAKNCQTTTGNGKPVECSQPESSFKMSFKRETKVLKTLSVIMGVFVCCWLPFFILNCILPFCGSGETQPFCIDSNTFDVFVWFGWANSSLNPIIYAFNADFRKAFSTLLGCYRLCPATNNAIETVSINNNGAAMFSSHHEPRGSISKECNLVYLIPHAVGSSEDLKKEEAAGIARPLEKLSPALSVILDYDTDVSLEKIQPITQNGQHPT
D3 antag: blocks the human D3 dopamine receptor. D3R cells, DiscoveRx beta-arrestin luminescence, antagonist mode; active compounds read low. max response, negative = inhibition, %. actives 2.5% (n = 360,000); in the data active = max response below about -50%; inconclusive = no clear call, values can overlap the other calls; also: % is scaled to controls: 0 for no effect and ±100 for the full control effect
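Cells expressing the human receptor were seeded at 1500 cells/well, incubated overnight at 37 degrees C in 5% CO2, then exposed to library compounds with dopamine controls for 90 minutes at 37 degrees C before luminescent detection.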
ERG-DNA inh: inhibitors of human ERG Ets domain-DNA interaction. P11308. Potency, µM (titrated, usually from 76.9 µM), inactives show at the top dose FP activity, negative = inhibition, hits mostly inhibitors. AID 624246. fluorescence polarization, His-ERG Ets domain / labelled DNA. actives 0.028% (n = 370,000); active = well fitted inhibition curve with a large enough effect in the polarisation, with a control signal flat; inconclusive = small, poorly fitted or top-dose-only effect, or effect the other way, or a change in a side signal; inactive = no such curve, though single readings can be large or run the other way; the % refers to the polarisation;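 also: polarization taken with two DNA probes labelled with fluorescein and Texas red; potency is read from the fitted curve at half-maximal effect; % of control where 0% means no effect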
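His-tagged ERG Ets domain (1 uM in the protein solution; 300mM KCl, 50mM Tris-HCl, 1mM EDTA, 1mM DTT, pH 7.5) received compound, then a probe mix of 5 nM fluorescein-DNA and 100nM Texas-615-DNA. Fluorescence polarization was read for both dyes.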
DRD3 agonist: activates the human D3 dopamine receptor; AID 652048; max activation, %; actives 0.58% (n = 410,000); P35462; D3R DiscoveRx beta-arrestin cells, luminescence, 90 min; in the data active = max activation above about 30%; also: 0% is about no effect
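Agonist mode: compounds and dopamine controls were applied to plated cells for 90 min at 37 degrees C after an overnight attachment at 1500 cells/well. Luminescent read-out followed 30 - 60 minutes at room temperature with DiscoveRx detection reagent.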
D1 agonist: activates the human D1 dopamine receptor. HEK293 T-REx D1 cells, calcium flux, agonist mode. activation, % at 2 µM. actives 1% (n = 360,000). AID 504660; in the data active = activation above about 30%; also: 0% is about no effect
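Agonism was scored from calcium flux recorded over 180 s (1 read/s) after pintool compound addition, following a 10-cycle baseline. Cells were inducible force-coupled HEK293 TREx D1, plated overnight at 30 C and loaded with no-wash calcium dye.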
D1 antag: blocks dopamine activation of the human D1 receptor; AID 504652; P21728; HEK293 TREx D1 cells, calcium flux, dopamine EC80; active compounds read low; activity change, negative = inhibition, % at 10 µM; actives 3.2% (n = 360,000); in the data active = activity change below about -30%; also: % is scaled to controls: 0 for no effect and ±100 for the full control effect
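Kinetic fluorescence of a calcium dye serves as the read-out. D1-expressing Hek293 Trex cells, induced overnight at 30 C, are exposed to compound for 180 s before an EC80 dopamine addition, then read 180 s further.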
* hit, by the source's call; u = inconclusive; x = no result shown; ! = a repeat was not active. Shown are actives, neighbours in structure and some others; about 6.1% of the full set was active somewhere.

SMILES	D1 potentiator	D3 antag	ERG-DNA inh	DRD3 agonist	D1 agonist	D1 antag
COc1ccc(C2C=C(c3ccc(Cl)c(Cl)c3)Nc3ncnn32)cc1 (stereo unspecified)	-3.0	x	-11.0%	5.5	48.3*	5.3
NS(=O)(=O)c1ccc(-n2nncc2C23CC4CC(CC(C4)C2)C3)cc1	-2.2	-16.1	x	1.3	0.9	-90.8*
CC1(C)CC(=NO)CC(C)(C)N1	0.8	-26.0	0.2%	5.3	2.9	-32.2*
O=C(CN1C(=O)NC2(CCCC2)C1=O)N1CCN(S(=O)(=O)c2ccc(Cl)c(C(F)(F)F)c2)CC1	-7.9	7.2	0.0%	3.1	0.7	-7.9
O=C(CCN1C(=O)c2cccc3cccc(c23)C1=O)NCc1ccco1	-8.5	-12.6	1.7%	34.4*	0.2	-17.1
C(=C\c1ccccc1)/CN1CCN(C(c2cccs2)c2nnnn2C2CCCC2)CC1 (stereo unspecified)	x	-86.5*	x	-14.8	x	x
NCCCC(=O)N1c2ccccc2Sc2ccc(Cl)cc21	3.7	-6.5	7.1%	-15.8	5.2	6.4
CCCc1cc(N2CCN(c3ccccc3)CC2)n2cnnc2n1	-1.8	x	1.0%	-2.4	2.8	3.5
CN(CC(=O)NCc1ccccc1)CC(=O)Nc1ccc(Cl)c(C(F)(F)F)c1	x	6.2	1.9%	6.3	63.6*	12.5
COCOCCn1cc(CN2CCS(=O)(=O)N(Cc3ccc(-c4ccc(F)cc4)cc3)C(C(C)C)C2=O)nn1 (stereo unspecified)	x	-7.0	x	3.2	x	x
CC(C)(C)n1nnnc1C(c1cccnc1)N1CCN(C(=O)c2ccco2)CC1 (stereo unspecified)	-0.7	-20.8	x	-29.3	-0.4	3.2
CCc1ccc(NC(=O)Cn2c(=O)n(-c3cccc(OC)c3)c(=O)c3c(C)c(C(=O)N(C)C)sc32)cc1	-0.6	x	2.1%	7.7	1.2	-3.6
C=CCn1c(SCc2ccc(F)cc2)nnc1-c1sc2nc(C)cc(C)c2c1N	-1.6	0.0	-12.1%	-3.4	-0.3	-38.1*
COc1ccc(CN2CCc3c(c(=O)n4ncc(C(=O)N5CCN(c6ccc(F)cc6)CC5)c4n3C)C2)cc1	0.2	x	-3.8%	-14.7	9.4	8.2
CCOc1ccccc1NC(=O)NCCN1CCCCC1	-5.0	u	4.4%	-9.6	2.3	-0.8
O=C(NCc1cccs1)c1nc(-c2cccs2)no1	-2.3	0.8	-4.5%	-2.0	0.9	-8.0
COc1cc(/C=C/C(=O)O)cc(S(=O)(=O)Nc2cc(S(=O)(=O)N3CCCCC3)ccc2Cl)c1OC	x	35.2	x	2.0	x	x
O=C(NC1CCN(Cc2ccccc2)CC1)c1ccc(CS(=O)c2ccccc2Cl)o1 (stereo unspecified)	x	-117.0*	x	-5.9	x	x
C/C(=N/NC(=O)C(O)(c1ccccc1)c1ccccc1)c1ccc([N+](=O)[O-])o1	-8.2	-18.5	18.3%	-10.5	-1.3	10.6
CCOC(=O)C1=C(C)OC(N)=C(C(=O)OCC)C1c1ccncc1 (stereo unspecified)	0.5	4.1	1.4%	-3.3	-0.5	-0.2
CCn1cc(CN2CCCC(C(=O)Nc3cccc(-n4cccn4)c3)C2)c(C)n1 (stereo unspecified)	1.3	-3.7	-3.9%	-21.1	0.6	-7.5
CN(Cc1ccccc1)C(=O)c1ccc(NC(=O)Cc2ccc(NC(=O)C3CCN(C(=O)C4CCCCC4)CC3)cc2)cc1	x	u	4.1%	-20.6	x	x
COC(=O)C1=C(NC(=O)c2ccc(C)cc2)CCS1	-4.2	21.0	-1.7%	-12.8	1.2	6.9
CCc1nnc(NS(=O)(=O)c2ccc(NC(=S)NC(=O)c3ccc(OC)cc3)cc2)s1	11.2	-19.0	8.7%	0.2	1.5	-31.5*
CCc1nn2c(-c3ccco3)ccnc2c1-c1ccc(F)cc1	-5.5	x	u	8.4	3.7	-1.2
SMILES	D1 potentiator	D3 antag	ERG-DNA inh	DRD3 agonist	D1 agonist	D1 antag
COc1ccc(C(CNC(=O)c2cccc(Br)c2)N2CCCC2)cc1 (stereo unspecified)	-6.2	-86.8*	-8.7%	-5.1	9.5	-4.9
Cn1cccc1CNC1CCCC1	-6.6	39.3	x	-6.8	4.2	-1.9
CC(C)(/C=N/O)N(O)C=C1C=CC(=O)C=C1	1.4	20.9	-3.0%	-2.8	2.5	-17.2
COc1ccc(S(=O)(=O)CCC(=O)N2CCN(c3ccc(C(C)=O)cc3)CC2)cc1	-11.4	9.7	-3.0%	-10.0	9.9	-38.8*
CCCCC(CC)CNC(=O)c1ccc2c(=O)n(Cc3ccc(OC)cc3)c(=O)[nH]c2c1 (stereo unspecified)	-0.1	x	5.5%	0.8	3.2	-3.1
Fc1ccc(NC(=S)NC2CCN(Cc3ccccc3)CC2)cc1	-6.5	-54.5*	-1.0%	1.5	19.7	-7.3
O=C(NC1CC2CCC(C1)N2Cc1ccco1)c1ccccc1 (stereo unspecified)	-25.3	-69.3*	-7.1%	-2.9	1.5	-39.7*
Cc1ccnc(NC(=O)C2CC(=O)N(Cc3ccccc3)C2)c1 (stereo unspecified)	0.6	0.6	2.5%	-0.6	21.9	-43.7*
CCc1ccccc1NC(c1nnc(-c2cccc(F)c2)o1)c1ccc(F)cc1Cl (stereo unspecified)	0.6	x	-2.7%	1.0	4.1	0.2
CCOc1ccc(NC(=O)c2ccc3c(c2)c(C)c(C)n3Cc2ccc(F)cc2)cc1	-5.7	x	2.0%	-5.9	2.2	-20.7
Cc1ccc(OCCn2cc(C(=S)N3CCCC3)c3ccccc32)cc1C	1.6	-54.1*	-7.3%	1.1	4.7	5.3
COc1ccc2c(COC(=O)CCS(=O)(=O)c3ccc(C)cc3)cc(=O)oc2c1	9.4	-3.9	-7.2%	5.2	6.2	-7.0
COc1ccc(Nc2nc(N)nc(CSc3nc(C)cc(C)n3)n2)cc1	-1.7	-61.2*	5.0%	-11.1	-0.7	-9.0
O=C(COC(=O)c1ccc([N+](=O)[O-])s1)NC(=O)NCc1ccccc1	-2.5	4.0	-7.9%	-5.4	6.2	-13.1
COc1ccc(OC)c(NC(=O)CN2CCC(C(=O)c3ccc(C)cc3)CC2)c1	-8.4	u	-2.6%	-11.5	0.5	-1.5
COC(=O)CN1C(CN2CCOCC2)=Nc2ccc(Br)cc2C1c1ccccc1 (stereo unspecified)	-6.6	-11.5	-10.7%	-10.9	0.8	-48.8*
CC1(c2ccc(OC(F)F)cc2)NC(=O)N(CC(=O)c2ccc3c(c2)OCO3)C1=O (stereo unspecified)	0.4	-9.1	12.2%	-2.7	46.5*	-43.2*
Cn1c(=O)c(C(=O)CCl)c(N)n(CC2CC2)c1=O	-4.0	0.0	-8.2%	34.5*	1.2	-18.2
CC(=O)OCc1cnc(C)c2oc(=O)c(C(=O)Nc3cc(F)ccc3C)cc12	4.0	x	5.6%	4.0	0.3	6.5
